Sampled rows, rich in hits. Any-hit rate of the full collection: about 3.7%.
tim23-1 inh – growth inhibitors of tim23-1 mutant yeast, primary screen, luminescence, uHTS. S. cerevisiae tim23-1 growth, BacTiter-Glo luminescence, 24 h. inhibition, % at 20 µM. hit rate 1.3% among 330,000;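 active = growth inhibition of the mutant yeast at or above 50%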;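 also: temperature-sensitive mutant grown at 25 °C; plate controls were DMSO-treated mutant yeast for no effect and medium wells lacking yeast for full effect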
tim10-1 inh – growth inhibitors of tim10-1 mutant yeast, primary screen, luminescence, uHTS; inhibition, % at 20 µM; AID 463190, 2010; hit rate 2.2% among 330,000; S. cerevisiae tim10-1 ts strain growth, BacTiter-Glo, 24 h;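 active = inhibition of at least 40%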;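 also: mutant grown at 25 °C; 0% = DMSO wells with yeast and 100% = wells holding no yeast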
Rce1 inhib – yeast Rce1p protease inhibitors, primary screen, biochemical, fluorescence, cell-free homogeneous | CAAX prenyl protease 2 (Saccharomyces cerevisiae (strain ATCC 204508 / S288c)), Q03530 | yeast membranes, quenched prenylated peptide cleavage fluorescence | calls only | hit rate 0.27% among 290,000 | AID 2563, 2010;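 active = fall in fluorescence gain of 50% or more versus controls, with final raw signal at or below 3038400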;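 also: plate controls were neutral control wells for no effect and wells lacking membranes for full effect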
Target sequence (Q03530 whole entry, looked up): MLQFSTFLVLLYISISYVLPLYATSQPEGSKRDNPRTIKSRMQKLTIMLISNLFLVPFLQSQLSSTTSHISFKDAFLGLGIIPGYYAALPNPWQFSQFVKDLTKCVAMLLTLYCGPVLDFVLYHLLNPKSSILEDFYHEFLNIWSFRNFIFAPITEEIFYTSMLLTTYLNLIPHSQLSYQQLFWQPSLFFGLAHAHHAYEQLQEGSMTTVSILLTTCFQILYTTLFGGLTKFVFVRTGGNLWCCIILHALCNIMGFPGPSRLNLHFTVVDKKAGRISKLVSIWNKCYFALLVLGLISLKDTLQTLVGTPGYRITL
TIM10 inh – growth inhibitors of isogenic TIM10 control yeast, primary screen, counter-screen for tim10-1 yeast inhibitor project, luminescence, uHTS; inhibition, % at 10 µM; AID 463195, 2010; hit rate 1.4% among 330,000; S. cerevisiae TIM10 strain growth, BacTiter-Glo luminescence, 24 h;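 active = inhibition of 40% or more at the single tested concentration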;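 also: wild-type TIM10 isogenic control strain grown at permissive 25 °C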
PfHsp90 yeast 2 – growth inhibition of PfHsp90-expressing yeast, primary screen, antimalarial PfHsp90 inhibitor project, S. cerevisiae, BacTiter-Glo luminescence, single point, set 2; BacTiter-Glo ATP, 48 h; yeast lacking PDR1 and PDR3 efflux regulators; inhibition, % at 9.4 µM; hit rate 0.32% among 310,000;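 active = every replicate shows inhibition above about 80%, whatever the replicate mean, limit read from the data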;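 also: 0% = DMSO neutral controls and 100% = 20 µM radicicol positive controls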
tim10-1 confirm – growth inhibitors of tim10-1 mutant yeast, confirmation, single concentration, luminescence, S. cerevisiae; hit rate 56% among 7,400; S. cerevisiae tim10-1 ts strain growth, BacTiter-Glo, 24 h; inhibition, % at 20 µM; shares compounds with tim10-1 inh;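 active = inhibition of yeast growth at or above a set limit in either of two repeat tests at 20 µM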;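 also: tim10-1 mutant grown at permissive 25 °C to find synthetic lethal compounds; 0% = DMSO yeast wells and 100% = medium wells without yeast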
* = called active by the depositor.

CC(C)CN(CC(C)C)C(=O)c1cc(S(=O)(=O)N2CCCCC2)c[nH]1 was read as tim23-1 inh 15, tim10-1 inh 17, Rce1 inhib inactive, TIM10 inh 1 and PfHsp90 yeast 2 18.
Screening Cc1ccc(C)c(S(=O)(=O)N2CCN(C(=O)C3CCN(c4ncnc5sc(C)c(C)c45)CC3)CC2)c1 returned tim23-1 inh 41, tim10-1 inh 47*, Rce1 inhib inactive, TIM10 inh -70 and tim10-1 confirm 28.
CCC(=O)c1ccc(OCC(=O)OCC(=O)N2c3ccccc3CC2C)cc1 (configuration not stated) was read as tim23-1 inh 40, tim10-1 inh 41*, Rce1 inhib inactive, TIM10 inh -2, PfHsp90 yeast 2 8 and tim10-1 confirm 35*.
C/C(=N\NC(=O)c1nnn(-c2nonc2N)c1CN(C)c1ccccc1)c1ccccc1O was read as tim23-1 inh 26, tim10-1 inh 62*, Rce1 inhib inactive, TIM10 inh 25, PfHsp90 yeast 2 -8 and tim10-1 confirm 3.
COc1cc(NS(=O)(=O)c2ccc(F)cc2)c(C(=O)O)cc1OC was read as tim23-1 inh 13, tim10-1 inh 8, Rce1 inhib inactive, TIM10 inh -18 and PfHsp90 yeast 2 -3.
`S=c1[nH]cc(-c2ccccc2)n1-c1ccccc1` gave tim23-1 inh 3, tim10-1 inh 44*, Rce1 inhib inactive, TIM10 inh -5, PfHsp90 yeast 2 3 and tim10-1 confirm 1.
For O=C(Nc1ccc(F)cc1)C1COc2ccccc2O1 (configuration not stated) the results were tim23-1 inh 10, tim10-1 inh -2, Rce1 inhib inactive, TIM10 inh 16 and PfHsp90 yeast 2 -17.
Screening OCCC1CN(Cc2cc3c(cc2Cl)OCO3)CCN1C1CCCC1 (configuration not stated) returned tim23-1 inh 2, tim10-1 inh -14, Rce1 inhib inactive, TIM10 inh -17 and PfHsp90 yeast 2 9.
Screening Cc1ccc(C(=O)O/N=C(\c2ccccc2)c2cccnc2)cc1 returned tim23-1 inh 15, tim10-1 inh 42*, TIM10 inh 1, PfHsp90 yeast 2 -24 and tim10-1 confirm 36*.
`Cc1ccc(C(OCC(O)CN2CCCCC2)c2ccccc2)cc1` (configuration not stated) gave tim23-1 inh 3, tim10-1 inh 8, Rce1 inhib inactive, TIM10 inh -12 and PfHsp90 yeast 2 -5.
`CCOC(=O)/C=C/C(=O)N1CCc2ccccc21` gave tim23-1 inh 32, tim10-1 inh 47*, Rce1 inhib inactive, TIM10 inh 20, PfHsp90 yeast 2 23 and tim10-1 confirm 40*.
For COc1ccc(/C=C/C(=O)NCc2cn(C)nc2C)cc1COc1ccc(Br)cc1 the results were tim23-1 inh 23, tim10-1 inh 40*, Rce1 inhib inactive, TIM10 inh 19, PfHsp90 yeast 2 -10 and tim10-1 confirm 11.
For Cc1cc(C)n(-c2cc(N3CCOCC3)nc(-c3ccccc3)n2)n1 the results were tim23-1 inh 36, tim10-1 inh 52*, Rce1 inhib inactive, TIM10 inh 26, PfHsp90 yeast 2 -13 and tim10-1 confirm 13.
Screening Cc1sc(N)nc1C12CC3CC(CC(C3)C1)C2 returned tim23-1 inh 17, tim10-1 inh 46*, TIM10 inh 20, PfHsp90 yeast 2 -31 and tim10-1 confirm 16.
`CC(=O)[C@H]1[C@H](c2cccc(Cl)c2)C(C#N)(C#N)[C@@H]2c3ccccc3C=CN21` gave tim23-1 inh 30, tim10-1 inh 48*, Rce1 inhib inactive, TIM10 inh 31 and tim10-1 confirm 23.
`O=S(=O)(Nc1ccc2c(c1)oc1ccccc12)N1CCCC1` gave tim23-1 inh 22, tim10-1 inh 48*, Rce1 inhib inactive, TIM10 inh 39, PfHsp90 yeast 2 18 and tim10-1 confirm 27.
Screening O=c1c2ccccc2sc2ccc(C#CC3(O)CCCCC3)cc12 returned tim23-1 inh 44, tim10-1 inh 41*, Rce1 inhib inactive, TIM10 inh 28, PfHsp90 yeast 2 -32 and tim10-1 confirm 35*.
Screening CC(C)Cn1cnc2c(Sc3c([N+](=O)[O-])ncn3C)nc(N)nc21 returned PfHsp90 yeast 2 7.
`O=c1nc(SCc2cccc(C(F)(F)F)c2)nc2ccccn12` gave tim23-1 inh 17, tim10-1 inh -7, Rce1 inhib inactive, TIM10 inh 6 and PfHsp90 yeast 2 13.
For CC(NC(=O)Cc1ccccc1)C(=O)O (configuration not stated) the results were tim23-1 inh -8, tim10-1 inh 1, TIM10 inh -5 and PfHsp90 yeast 2 6.
S=C(Nc1ccccc1)Nc1nccs1 was read as tim23-1 inh 32, tim10-1 inh 42*, Rce1 inhib inactive, TIM10 inh 18, PfHsp90 yeast 2 0 and tim10-1 confirm 18.
`Cc1cc(C)c(C(=O)COC(=O)CN2C(=O)NC3(CCCC3)C2=O)cc1C` gave tim23-1 inh 25, tim10-1 inh 15 and TIM10 inh 6.
For Cn1c(-c2ccc(F)cc2)cnc1NCc1cc2c(cc1[N+](=O)[O-])OCO2 the results were tim23-1 inh -14, tim10-1 inh 9, Rce1 inhib inactive, TIM10 inh -15 and PfHsp90 yeast 2 -23.
For COc1ccccc1OCCNC(=O)Nc1cc(F)c(F)cc1Cl the results were tim23-1 inh 34, tim10-1 inh 33, Rce1 inhib inactive, TIM10 inh 18 and PfHsp90 yeast 2 -13.
`CC(=O)c1sc(N/N=C2\CC3CC2C(C)C3(C)C)nc1C` (configuration not stated) gave tim23-1 inh 20, tim10-1 inh 45*, Rce1 inhib inactive, TIM10 inh 18, PfHsp90 yeast 2 16 and tim10-1 confirm 28.
For COc1ccc(/C=C2\SC(=S)N(CCCC(=O)N3CCOCC3)C2=O)cc1 the results were tim23-1 inh 34, tim10-1 inh 25, Rce1 inhib inactive, TIM10 inh 8 and PfHsp90 yeast 2 -6.
Screening Oc1ccc(/C=N/NC(=S)N/N=C/c2ccc(O)cc2)cc1 returned tim23-1 inh 44, tim10-1 inh 41*, Rce1 inhib inactive, TIM10 inh 30, PfHsp90 yeast 2 -35 and tim10-1 confirm 31.

Screening data from PubChem BioAssay.
